From PubChem BioAssay AID504329 (Southern Research Specialized Biocontainment Screening …, 2011)
About 1,000 (0.29%) of roughly 340,000 compounds were called active. Rule as the data show it: inconclusive = inhibition above about 27% without an active follow-up result; inactive = below that. These entries were drawn from the full list. Potency and affinity values are given separately.

Assay: NS1A inhibition, H1N1 influenza, cell based functional assay (AID 504329)
Conditions: percent inhibition, at 12.5 µM, hits give high values

SMILES	inhibition
Cc1ccc(NCC(=O)N/N=C/c2ccncc2)cc1	-3.31% (inactive)
COc1ccc(Cc2noc(CN(C)CC(O)c3ccccc3)n2)cc1OC (stereo unspecified)	-6.23% (inactive)
CC(C)Cc1nnc(NC(=O)c2ccncc2)s1	7% (inactive)
C[C@H](CO)N1C[C@H](C)[C@@H](CN(C)S(=O)(=O)c2cccs2)Oc2ccc(NC(=O)Cc3ccccc3)cc2C1=O	-1.59% (inactive)
O=C(CN1C(=O)NC2(CCOc3ccccc32)C1=O)Nc1cccc(Cl)c1 (stereo unspecified)	3.28% (inactive)
CC(=O)CC(=O)Nc1ccn(-c2ccccc2)n1	10.6% (inactive)
O=C(CNC(=O)c1ccco1)NCC(=O)OCC(=O)c1ccc(Cl)c([N+](=O)[O-])c1	6.1% (inactive)
O=C1OC(c2ccc(F)cc2)=N/C1=C\C=C/c1ccccc1	-22.8% (inactive)
CC(C)(C)NC(=S)NC(=O)C12CCC3CC(CC(C3)C1)C2	0.27% (inactive)
CCOc1ncccc1C(=O)Nc1ccccc1N1CCOCC1	-4.05% (inactive)
Cc1csc(NC(=O)c2cccn2C)n1	-0.43% (inactive)
Cc1ccc(C(=O)Nc2nc(-c3ccccn3)cs2)s1	18.4% (inactive)
Cc1cccc(C(=O)NC(C(=O)Nc2nc(-c3ccccn3)cs2)C(C)C)c1 (stereo unspecified)	15.6% (inactive)
CC(Oc1ccccc1)C(=O)Nc1nc(-c2ccccn2)cs1 (stereo unspecified)	16.9% (inactive)
COc1ccc(NC(=O)CSCc2cc(=O)n3nc(C4CC4)sc3n2)cc1	2.59% (inactive)
CCCCOc1c(Cl)cc(CNC(C)(C)CO)cc1OCC	-2.92% (inactive)
Cc1ccc(-c2nn(C)c(=O)c3ccccc23)cc1S(=O)(=O)NCCN1CCOCC1	-10.6% (inactive)
O=C1C2CCCN2C(c2ccc(F)c(F)c2)N1c1cccc(Cl)c1 (stereo unspecified)	-6.3% (inactive)
Cc1cc(OCc2cn3cccnc3n2)ccc1Cl	6.77% (inactive)
CCOc1ccc2[nH]c(=O)c(CN(Cc3ccccc3OC)C(=O)c3ccccc3)cc2c1	21.1% (inactive)
CCOc1ccc(S(=O)(=O)N2CCC(C(=O)OCc3cccc(OC)c3OC)CC2)cc1	-13.5% (inactive)
COc1cccc(N=Nc2ccc(O)c3ncccc23)c1	-0.21% (inactive)
CCS(=O)(=O)c1ccc(OC)c(N=Nc2ccc(O)c3ncccc23)c1	9.35% (inactive)
COc1ccc(C)cc1N=Nc1ccc(O)c2ncccc12	6.77% (inactive)
Cc1ccc(C)c(N=Nc2ccc(O)c3ncccc23)c1	5.69% (inactive)
Cc1cccc(N=Nc2ccc(O)c3ncccc23)c1	0.95% (inactive)

SMILES	inhibition
COc1ccc(N=Nc2ccc(O)c3ncccc23)cc1	2.93% (inactive)
O=C(NCc1ccco1)c1nn(-c2ccccc2)c(=O)c2ccccc12	0.06% (inactive)
O=C(COC(=O)CSc1ccc2ccccc2c1)NCc1ccc2c(c1)OCO2	2.14% (inactive)
CC(C)(C)CC(C)(C)NCC(O)COc1ccc2c(c1)CCC2 (stereo unspecified)	5.01% (inactive)
Cc1ccc(S(=O)(=O)NC2CCCCC2)c(C)c1NS(C)(=O)=O	3.57% (inactive)
Cc1ccc(-c2nn(-c3ccccc3Cl)cc2C(=O)NCC2CCCO2)cc1 (stereo unspecified)	-0.44% (inactive)
COCCN(CC(=O)Nc1cccc(C)c1C)C(=O)Cc1cccs1	-7.25% (inactive)
Cc1cc(S(=O)(=O)N(Cc2ccccc2F)C2CC2)ccc1-n1cnnn1	6.46% (inactive)
O=C(Nc1ccccc1)OCN1C(=O)c2ccccc2C1=O	2.63% (inactive)
CC(C)(C)C(=O)O/N=C1/C(=O)N(c2ccccc2)c2ccccc21	-9.74% (inactive)
CCN(CC)c1ccc(/C=C(\C#N)C(N)=O)cc1	2.41% (inactive)
CCc1ccc(/C=C(/C#N)C(N)=S)cc1	-1.52% (inactive)
CCN(CC)S(=O)(=O)c1ccc2oc(Nc3ccccc3)nc2c1	10.4% (inactive)
[O-]c1c[n+](-c2ccc(-[n+]3cc([O-])on3)cc2)no1	3.68% (inactive)
Cc1ccnc2c1ccc1ccccc12	-14.1% (inactive)
Cc1cccc2cccnc12	-13.9% (inactive)
Cc1c(C)c2cccnc2c2ncccc12	3.77% (inactive)
Cc1ccc2c(C)ccc(O)c2n1	-11% (inactive)
Cc1n[nH]c(=O)c2c(NC(=O)CSc3nc4ccccc4c(=O)n3-c3ccc(OC(F)F)cc3)oc(C)c12	-4.1% (inactive)
CC(=O)N(C)C1=Nc2ccc(Cl)cc2C(c2ccccc2)=[N+]([O-])C1	-5.29% (inactive)
CCN(Cc1ccccc1)C(=O)COC(=O)CNS(=O)(=O)c1ccc(C)cc1	-5.52% (inactive)
CN(NC(=O)c1ccco1)c1nc2ccccc2nc1C(F)(F)F	-6.87% (inactive)
Cc1cc(-c2ccc(C)c(S(=O)(=O)Nc3cccc(CN4CCCC4)c3)c2)on1	-3.07% (inactive)
COc1ccccc1NC(=O)Nc1ccccc1C(=O)NCCCN1CCOCC1	-12.4% (inactive)
CCOc1ccc(N2CC(C(=O)N3CCCc4ccccc43)CC2=O)cc1 (stereo unspecified)	0.32% (inactive)
Cc1ccc(S(=O)(=O)N2CCOCC2)cc1NC(=O)C1=NN(c2ccccc2)C(=O)CC1	-4.05% (inactive)

SMILES	inhibition
Oc1cccc(Nc2c3ccccc3nc3ccccc23)c1	8.39% (inactive)
CCN(CC)CCn1c2ccccc2c2nc3ccccc3nc21	-13.6% (inactive)
Cc1ccccc1N1CCN(C2CCCN(C(=O)c3snnc3C)C2)CC1 (stereo unspecified)	-10.7% (inactive)
O=C1Nc2ccc(Br)cc2/C1=N\N=C\C1=C(N2CCOCC2)C(=C/c2ccccc2)/CC1	20.8% (inactive)
O=CC1=C(N2CCOCC2)/C(=C\c2ccccc2)CC1	-9.74% (inactive)
Cc1ccc(S(=O)(=O)CCC(=O)OCCOc2cccc(Br)c2)cc1	-115% (inactive)
Cc1cccc(OCCOC(=O)c2c(-c3ccccc3)noc2C)c1	-11.5% (inactive)
COc1ccc(S(=O)(=O)NCc2cccnc2)cc1NC(=O)c1ccccc1C	-8.44% (inactive)
CS(=O)(=O)N(CC(=O)Nc1ccccc1-c1ccccc1)c1ccc(F)cc1	1.39% (inactive)
O=C(Nc1cccc(Cl)c1)c1ccc(-n2cncn2)c([N+](=O)[O-])c1	2.4% (inactive)
CC(C(=O)OCC(=O)c1ccccc1)N1C(=O)c2ccccc2C1=O (stereo unspecified)	-4.62% (inactive)
CC(=O)c1cc2c(cc1NC(=O)C1CCC1)OCO2	10.9% (inactive)
Cn1c(=Nc2ccc(N3CCOCC3)cc2)ccc2ccccc21	-15.9% (inactive)
C/C(=N\N=c1/sc2ccccc2n1C)c1ccc(N2CCOCC2)cc1	-7.4% (inactive)
Cn1c(N)c(C(=O)CSc2nnc3n2CCCCC3)c(=O)n(C)c1=O	-13.2% (inactive)
CCOc1ccc(CNCCCSc2ncccn2)cc1	4.75% (inactive)
CCOC(=O)N1CCN(C(=O)c2ccc3nc(-c4ccccc4)c(-c4ccccc4)nc3c2)CC1	2.02% (inactive)
O=C(Nc1nc(-c2ccccn2)cs1)c1cc2ccccc2o1	25.1% (inactive)
Cc1ccc(-c2csc(NC(=O)c3ccc([N+](=O)[O-])o3)n2)cc1	6.86% (inactive)
Cc1ccc(C(=O)Nc2nc(-c3cccnc3)cs2)o1	-17% (inactive)
O=C(Nc1nc(-c2cccs2)cs1)c1ccc([N+](=O)[O-])o1	-3.14% (inactive)
COc1ccccc1C(=O)Nc1ccc2c(c1)n(C)c(=O)n2C	-3.88% (inactive)
CC(C)CN(C(=O)c1ccc(C(F)(F)F)cc1)c1c(N)n(CC(C)C)c(=O)[nH]c1=O	-4.85% (inactive)
CCCCNC(=S)Nc1ccc2nc(N3CCN(CC)CC3)cc(C)c2c1	9.06% (inactive)
COc1ccc(OCCCC(=O)Nc2ccc(OC)c(S(=O)(=O)N3CCOCC3)c2)cc1	-7.67% (inactive)
CNC(=O)c1ccc(Nc2nnc(C)c3ccccc23)cc1	-2.75% (inactive)

SMILES	inhibition
O=C1NCCN1CCN1C(=O)c2ccccc2NC1c1ccccc1 (stereo unspecified)	-24.1% (inactive)
CC(C)N1C(=O)/C(=C/c2nc3ccccc3c(=O)n2-c2ccccc2)c2ccccc21	27.7% (inactive)
CCn1c(/C=C2\C(=O)N(C(C)C)c3ccccc32)nc2ccccc2c1=O	-0.25% (inactive)
CC(C)Sc1cc(N2CCCC2)nc(-c2ccccc2)n1	-8.52% (inactive)
COc1ccc(CNC(=O)C2CCCN2C(=O)NC2CCCCC2)cc1 (stereo unspecified)	8.99% (inactive)
NC1=NC(=Nc2cccc(S(N)(=O)=O)c2)c2ccccc21	-7.83% (inactive)
COc1ccc(S(N)(=O)=O)cc1N(C)S(=O)(=O)c1ccccc1	-8.33% (inactive)
O=CN1CCc2scc[n+]2-c2ccccc21	-18.5% (inactive)
CCCCCC(=O)N/N=C(\C)c1ccccn1	5.83% (inactive)
C=CCNC(=S)N/N=C(\C)c1cccnc1	1.12% (inactive)
COc1ccccc1NC(=O)C/C(C)=N/NC(=O)c1ccccn1	12.6% (inactive)
C=CCNC(=S)N/N=C(\C)c1ccc(OC)cc1	1.71% (inactive)
C/C(Cc1ccccc1)=N\NC(=O)c1ccccn1	-7.02% (inactive)
COc1ccccc1NC(=S)Nc1ccccn1	-3.02% (inactive)
C/C(=N\NC(=O)CCCNc1ccc(C)cc1)c1ccccn1	-0.81% (inactive)
C/C(=N\NC(=S)Nc1ccc(C)cc1)c1cccc(N)c1	3.24% (inactive)
CC1(C)Oc2ccc(C(=O)NC3CCCC3)cc2N(CC(=O)NC2CCCCC2)C1=O	-5.58% (inactive)
Cc1cc(C)nc(Nc2ccccc2Cl)n1	-3.84% (inactive)
CN(CC(=O)Nc1ccc2c(c1)OCO2)S(=O)(=O)c1ccc(F)cc1	0.79% (inactive)
S=C(NCCc1ccccn1)Nc1cccc(Cl)c1	-6.8% (inactive)
S=C(NCc1ccccn1)Nc1cccc(Cl)c1	10.7% (inactive)
Cc1cccc(NC(=S)Nc2ccccn2)c1	3.18% (inactive)
C/C(=N\NC(=S)Nc1cccc(C)c1)c1ccccc1	2.46% (inactive)
